The values below come from PubChem BioAssay (Tox21).

A short description of assay [1]: qHTS assay to identify small molecule antagonists of the glucocorticoid receptor (GR) signaling pathway - cell viability counter screen (AID 720693). Note: nearly all actives have a fitted effect of over 55% in size.
A short description of assay [2]: qHTS assay for identifying genotoxic compounds that show differential cytotoxicity against isogenic chicken DT40 cell lines with known DNA damage response pathways - wild type cell line (AID 743012). Note: nearly all actives have a fitted effect of over 60% in size. Note: potency is the fitted concentration of half-maximal effect. In outline:
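Quantitative HTS on parental DT40 cells: 40 h compound treatment at 37 C/5% CO2, with viability then determined by CellTiter-Glo luminescence. Values serve as the DNA repair-proficient reference for differential cytotoxicity.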
(In general: Quantitative high-throughput screening tests each substance at several concentrations.)

Assay [3] in a line: qHTS assay for identifying genotoxic compounds that show differential cytotoxicity against isogenic chicken DT40 cell lines with known DNA damage response pathways - Rev3 mutant cell line (AID 743014). Note: nearly all actives have a fitted effect of over 55% in size. Note: potency is the fitted concentration of half-maximal effect.
Assay [4] is described as follows: qHTS assay for identifying genotoxic compounds that show differential cytotoxicity against isogenic chicken DT40 cell lines with known DNA damage response pathways - Rad54/Ku70 mutant cell line (AID 743015). Note: nearly all actives have a fitted effect of over 60% in size. Note: potency is the fitted concentration of half-maximal effect.
The nature of assay [5]: qHTS assay to identify small molecule antagonists of the androgen receptor (AR) signaling pathway using the MDA cell line - cell viability counter screen (AID 743041; note: nearly all actives have a fitted effect of over 45% in size). In outline:
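MDA-kb2 AR-luc human breast carcinoma cells (MMTV-luciferase, AR/GR responsive) were treated with compounds plus R1881 agonist for 16 h at 37 °C. Viability was read as CellTiter-Fluor fluorescence in the same wells as the reporter assay.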

Assay [6] in a line: qHTS assay to identify small molecule antagonists of the androgen receptor (AR) signaling pathway - cell viability counter screen (AID 743033; note: nearly all actives have a fitted effect of over 45% in size).
Assay [7] has as its target Androgen receptor (Homo sapiens) (UniProt P10275). As to the kind of experiment: qHTS assay to identify small molecule antagonists of the androgen receptor (AR) signaling pathway (AID 743035; active = well fitted inhibition curve with a large enough effect in the signal ratio in the repeat runs, not every such curve was filed as active; the % refers to the signal ratio; note: potency is the fitted concentration of half-maximal effect). The gist of the method:
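Cell line: GeneBLAzer AR-UAS-bla GripTite (HEK293). Stimulus: R1881 added after compound. Exposure: 16 h, 37C, 5% CO2. Readout: LiveBLAzer B/G FRET fluorescence after 2 h at room temperature.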

The target is the same in assay [8]. The assay is described as follows: qHTS assay to identify small molecule agonists of the androgen receptor (AR) signaling pathway (AID 743036; active = well fitted activation curve with a large enough effect in the signal ratio in the repeat runs, with a control signal flat, not every such curve was filed as active; the % refers to the signal ratio). The gist of the method: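 Beta-lactamase under UAS control, stably integrated in HEK293 GripTite cells, reports receptor activation. After 16 h compound treatment, cells received FRET substrate for 2 h at room temperature before fluorescence reading.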

Assay [9] has the same target. The assay is described as follows: qHTS assay to identify small molecule agonists of the androgen receptor (AR) signaling pathway using the MDA cell line (AID 743040; note: nearly all actives have a fitted effect of over 20% in size). The gist of the method:
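MDA-kb2 breast carcinoma cells stably carrying an MMTV-driven luciferase reporter (AR- and GR-responsive) were seeded and held 5 h at 37C, 0% CO2, then exposed to compounds in DMSO for 16 h. Luminescence was read 30 min after ONE-Glo addition.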

The target is the same in assay [10]. As to the kind of experiment: qHTS assay to identify small molecule antagonists of the androgen receptor (AR) signaling pathway using the MDA cell line (AID 743042; note: nearly all actives have a fitted effect of over 55% in size). In outline: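 MDA-kb2 cells (human breast carcinoma, stably carrying an MMTV-luciferase reporter responsive to AR and GR) were plated at 3,000 cells/well and preincubated 5 hr at 37C, then given compound plus R1881 agonist for 16 h. ONE-Glo luminescence was read.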

Several values for one entry are separate records, joined by “and”; a condition that tells them apart may be missing. Identical values can stand only once. Records with an inconclusive call do not appear. The source holds several records for some structures; these can differ, active in one and inactive in another. Activity calls are given as the source filed them. Unless noted, calls come from the whole dose curve; as a rule, active = well fitted curve in the direction sought with a large enough effect in the repeat runs; inconclusive = weak or mixed curves; inactive = no such curve, though single readings can be large; an effect the other way counts as inactive or inconclusive.

Sequence of Androgen receptor (Homo sapiens) (P10275 whole entry, looked up): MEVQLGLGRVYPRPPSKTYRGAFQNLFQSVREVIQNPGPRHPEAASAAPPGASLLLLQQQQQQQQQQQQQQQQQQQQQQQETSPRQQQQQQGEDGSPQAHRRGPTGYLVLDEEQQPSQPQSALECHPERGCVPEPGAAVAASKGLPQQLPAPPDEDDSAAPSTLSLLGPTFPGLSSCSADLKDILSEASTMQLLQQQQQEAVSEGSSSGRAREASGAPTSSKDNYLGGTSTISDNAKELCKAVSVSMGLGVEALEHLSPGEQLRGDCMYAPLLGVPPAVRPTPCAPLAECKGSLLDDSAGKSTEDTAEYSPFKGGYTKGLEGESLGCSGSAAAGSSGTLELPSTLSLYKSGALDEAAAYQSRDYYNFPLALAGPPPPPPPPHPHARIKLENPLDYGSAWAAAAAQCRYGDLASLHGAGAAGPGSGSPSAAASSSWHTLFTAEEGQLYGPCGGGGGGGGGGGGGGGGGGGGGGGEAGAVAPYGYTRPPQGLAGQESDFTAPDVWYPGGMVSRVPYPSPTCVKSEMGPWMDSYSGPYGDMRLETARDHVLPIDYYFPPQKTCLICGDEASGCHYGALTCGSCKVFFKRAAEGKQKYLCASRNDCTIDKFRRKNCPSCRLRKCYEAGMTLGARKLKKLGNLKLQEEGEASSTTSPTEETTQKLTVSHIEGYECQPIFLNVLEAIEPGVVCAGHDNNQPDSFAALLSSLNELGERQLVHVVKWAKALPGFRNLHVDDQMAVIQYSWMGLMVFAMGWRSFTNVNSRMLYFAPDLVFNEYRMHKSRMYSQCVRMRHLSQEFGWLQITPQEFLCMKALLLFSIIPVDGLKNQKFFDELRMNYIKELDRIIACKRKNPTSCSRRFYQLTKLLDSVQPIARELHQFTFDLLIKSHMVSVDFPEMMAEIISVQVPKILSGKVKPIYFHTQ

As to `OCCN(CCO)CCO`, the result in assay [1] and in assay [5] was inactive. For the same molecule, the Potency result in assay [2], in assay [3] and in assay [4] was “inactive” each time.

Consider `Clc1ccccc1Cl`, for which the result in assay [1] and in assay [5] was inactive. Further, the Potency result in assay [2], in assay [3] and in assay [4] was “inactive” throughout.

Turning to `Cc1ccc([N+](=O)[O-])cc1C`, the Potency entry in assay [2], in assay [3] and in [4] was “inactive” each time. The outcome in [6] and in assay [5] was inactive.

For `O=c1n(Cl)c(=O)n(Cl)c(=O)n1Cl`, the Potency entry in assay [2], in assay [3] and in assay [4] was “inactive” throughout. Further, the outcome in [6] and in assay [5] was inactive.

Regarding `CC(C#N)CCC#N` (stereo not drawn), the Potency result in [2], in [3] and in [4] was “inactive” throughout. Also, the molecule was classed as inactive in [6] and in [5].

On to `CN(C)[C@@H]1C(=O)C(C(N)=O)=C(O)[C@@]2(O)C(=O)C3=C(O)c4c(O)cccc4[C@@](C)(O)[C@H]3C[C@@H]12`, for which the Potency entry in assay [2], in assay [3] and in assay [4] was “inactive” throughout. Besides, the molecule was called inactive in assay [5].

Regarding `O=C(O)c1ccccn1`, the Potency result in assay [2], in [3] and in assay [4] was “inactive” in each case. In [5], the outcome was inactive.

Regarding `Nc1ccc(Br)cc1`, the Potency result in [2], in assay [3] and in assay [4] was “inactive” each time. The call in assay [6] and in assay [5] was inactive.

As for `Nc1ccc(Oc2ccc(N)cc2)cc1`, the Potency entry in [3] is “inactive”. The call in assay [5] was inactive.

As for `C[C@]12CC[C@H]3[C@@H](CC[C@@]45O[C@@H]4C(O)=C(C#N)C[C@]35C)[C@@H]1CC[C@@H]2O`, the Potency entry in assay [2] is “inactive and 61.1 µM (active)”; in assay [3] it was “inactive and 27.3 µM (active)”; in [4], 30.6 µM (active). For the same molecule, the call in [6] and in assay [5] was inactive.

Turning to `Clc1cccc(Cl)c1Cl`, the Potency result in assay [2], in assay [3] and in [4] was “inactive” throughout. Further, the outcome in assay [6] and in assay [5] was inactive.

Take `COCCl`: the Potency entry in assay [2], in assay [4] and in assay [7] was “inactive” each time. Also, the Potency result in [3] was “inactive and 13.8 µM (active)”. Also, the molecule was classed as inactive in [8], in [9], in assay [5] and in assay [10].

As for `CCOP(=S)(OCC)Oc1cnc2ccccc2n1`, the Potency in assay [2] is 54.5 µM (active); in assay [3], 27.3 µM (active); in assay [4], 27.3 µM (active). The molecule was called inactive in assay [5].

Consider `NCC(O)c1ccc(O)cc1` (stereo not drawn), for which the Potency result in assay [2], in assay [3] and in assay [4] was “inactive” in each case. The result in [6] and in [5] was inactive.

For the molecule `O=c1[nH]c(=O)[nH]c(=O)[nH]1`, the Potency result in [2], in assay [3], in assay [4] and in assay [7] was “inactive” each time. In addition, the result in [8], in assay [9], in [5] and in assay [10] was inactive.

With `CNC(=O)Oc1ccccc1OC(C)C`, the Potency entry in assay [2], in assay [3] and in assay [4] was “inactive” each time. For the same molecule, the outcome in assay [6] and in assay [5] was inactive.

Consider `Clc1ccc(Cl)cc1`, for which the Potency result in assay [2], in [3] and in [4] was “inactive” each time. The outcome in [6] and in assay [5] was inactive.

Regarding `CCCCCCCCCl`, the Potency entry in [2], in assay [3] and in assay [4] was “inactive” throughout. For the same molecule, the molecule was classed as inactive in assay [6] and in assay [5].

With `COP(N)(=O)SC` (stereo not drawn), the Potency entry in [2], in assay [3] and in assay [4] was “inactive” throughout. In addition, the outcome in [6] and in [5] was inactive.

As for `O=[N+]([O-])c1ccc([As](=O)(O)O)cc1`, the Potency entry in assay [2], in [3] and in assay [4] was “inactive” each time. In addition, the outcome in assay [6] and in assay [5] was inactive.

Consider `Cn1cc(-c2ccccc2)c(=O)c(-c2cccc(C(F)(F)F)c2)c1`, for which the Potency result in assay [2] and in assay [3] was “inactive” in each case. Also, in [4], the Potency was 61.1 µM (active). Besides, the molecule was called inactive in [5].

With `CCOP(=S)(OCC)SCCSCC`, the Potency result in assay [2] and in assay [4] was “inactive” each time. The molecule was called inactive in [5].

Turning to `CCCC1COC(Cn2cncn2)(c2ccc(Cl)cc2Cl)O1` (stereo not drawn), the Potency in assay [2] was 55.5 µM (active) and 12.2 µM (active); in [3], 27.8 µM (active) and 19.3 µM (active); in assay [4], 55.5 µM (active) and 17.2 µM (active); in assay [7], 49.9 µM (active) and 43.6 µM (active). Also, the result in assay [8], in assay [9] and in assay [5] was inactive.

As to `CC(Br)C(=O)O` (stereo not drawn), the Potency result in assay [2], in assay [3] and in [4] was “inactive” throughout. The outcome in assay [6] and in assay [5] was inactive.

As to `CON(C)C(=O)Nc1ccc(Cl)c(Cl)c1`, the Potency result in assay [3] was “inactive”. In addition, in assay [4], the Potency result is “inactive and 54.5 µM (active)”. For the same molecule, the molecule was called inactive in assay [6] and in [5].

Turning to `C=CCO`, the Potency result in [2], in assay [3] and in [4] was “inactive” in each case. Also, the molecule was called inactive in assay [5].

Take `O=S(=O)(c1ccc(Cl)cc1)c1cc(Cl)c(Cl)cc1Cl`: the Potency entry is “inactive and 48.6 µM (active)” in [2]; “inactive and 61.1 µM (active)” in assay [3]; “inactive and 54.5 µM (active)” in [4]. Moreover, the molecule was called inactive in assay [5].

For the molecule `C=C(C)CCl`, the Potency result in assay [2], in assay [3], in assay [4] and in [7] was “inactive” each time. Moreover, the result in assay [8], in [9], in assay [5] and in assay [10] was inactive.

Consider `c1ccc(-c2ccccc2)cc1`, for which the Potency entry in [2], in assay [3], in assay [4] and in assay [7] was “inactive” throughout. The molecule was called inactive in assay [8], in [9], in [5] and in assay [10].

Turning to `c1ccc2c(c1)Oc1ccccc1O2`, the Potency entry in assay [2], in [3] and in assay [4] was “inactive” throughout. Besides, in [5], the outcome was inactive.

For `Cc1cccc([N+](=O)[O-])c1`, the Potency entry in assay [2], in assay [3] and in assay [4] was “inactive” in each case. Also, the molecule was classed as inactive in assay [5].

Take `CC(C)NC(=O)N1CC(=O)N(c2cc(Cl)cc(Cl)c2)C1=O`: the Potency result in [2] is “inactive”. Also, the Potency in assay [3] was 54.5 µM (active). For the same molecule, the result in assay [5] was inactive.

With `CCN(CC)CCO`, the Potency entry in assay [2], in assay [3] and in assay [4] was “inactive” in each case. In addition, the outcome in assay [5] was inactive.

In the case of `CC(C)(C)C(O)(CCc1ccc(Cl)cc1)Cn1cncn1` (stereo not drawn), the Potency in [2] was 61.1 µM (active); in [3], 61.9 µM (active) and 61.1 µM (active); in assay [4], 69.4 µM (active) and 61.1 µM (active). Besides, the result in assay [5] was inactive.

Consider `CN1C(=O)CN=C(c2ccccc2)c2cc(Cl)ccc21`, for which the Potency result in assay [2] and in assay [3] was “inactive” each time. Moreover, in assay [5], the call was inactive.

As to `CC(NC(C)(C)C)C(=O)c1cccc(Cl)c1` (stereo not drawn), the Potency result in assay [2] and in [4] was “inactive” in each case. In [3], the Potency result is “inactive and 23 µM (active)”. Besides, the molecule was classed as inactive in assay [6] and in [5].

For `CN(C)N=O`, the Potency result in assay [2], in assay [3] and in assay [4] was “inactive” in each case. Also, the outcome in [6] and in assay [5] was inactive.

As for `COC(=O)NS(=O)(=O)c1ccc(N)cc1`, the Potency result in assay [2], in [3] and in [4] was “inactive” in each case. Besides, the molecule was called inactive in assay [6] and in assay [5].

With `CCC[N+](=O)[O-]`, the Potency entry in [2], in [3] and in [4] was “inactive” throughout. In addition, the molecule was classed as inactive in [5].
